A number with no mark means an inactive call. Results filed as inconclusive are left out. The source made the active and inactive calls. Unless noted, calls follow the shape of the dose curve; as a rule, active = well fitted curve in the direction sought with a large enough effect in the repeat runs; inconclusive = weak or mixed curves; inactive = no such curve, though single readings can be large; an effect the other way counts as inactive or inconclusive.

The target of experiment [1] is Progesterone receptor (Homo sapiens) (UniProt P06401). The experiment can be described thus: qHTS assay to identify small molecule antagonists of the progesterone receptor (PR) signaling pathway (AID 1346795; active = well fitted inhibition curve with a large enough effect in the signal ratio in the repeat runs, not every such curve was filed as active; the % refers to the signal ratio; also: potency is read from the fitted curve at half-maximal effect). The method in brief: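 Antagonist mode with agonist R5020 at 1 nM final and 16 hr incubation at 37C. Reporter was beta-lactamase driven by UAS in HEK293T (PR-UAS-bla), 2% charcoal-stripped serum; signal from LiveBLAzer FRET substrate, 2 hr at room temperature.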
Chain of Progesterone receptor (Homo sapiens) (P06401 whole entry, looked up): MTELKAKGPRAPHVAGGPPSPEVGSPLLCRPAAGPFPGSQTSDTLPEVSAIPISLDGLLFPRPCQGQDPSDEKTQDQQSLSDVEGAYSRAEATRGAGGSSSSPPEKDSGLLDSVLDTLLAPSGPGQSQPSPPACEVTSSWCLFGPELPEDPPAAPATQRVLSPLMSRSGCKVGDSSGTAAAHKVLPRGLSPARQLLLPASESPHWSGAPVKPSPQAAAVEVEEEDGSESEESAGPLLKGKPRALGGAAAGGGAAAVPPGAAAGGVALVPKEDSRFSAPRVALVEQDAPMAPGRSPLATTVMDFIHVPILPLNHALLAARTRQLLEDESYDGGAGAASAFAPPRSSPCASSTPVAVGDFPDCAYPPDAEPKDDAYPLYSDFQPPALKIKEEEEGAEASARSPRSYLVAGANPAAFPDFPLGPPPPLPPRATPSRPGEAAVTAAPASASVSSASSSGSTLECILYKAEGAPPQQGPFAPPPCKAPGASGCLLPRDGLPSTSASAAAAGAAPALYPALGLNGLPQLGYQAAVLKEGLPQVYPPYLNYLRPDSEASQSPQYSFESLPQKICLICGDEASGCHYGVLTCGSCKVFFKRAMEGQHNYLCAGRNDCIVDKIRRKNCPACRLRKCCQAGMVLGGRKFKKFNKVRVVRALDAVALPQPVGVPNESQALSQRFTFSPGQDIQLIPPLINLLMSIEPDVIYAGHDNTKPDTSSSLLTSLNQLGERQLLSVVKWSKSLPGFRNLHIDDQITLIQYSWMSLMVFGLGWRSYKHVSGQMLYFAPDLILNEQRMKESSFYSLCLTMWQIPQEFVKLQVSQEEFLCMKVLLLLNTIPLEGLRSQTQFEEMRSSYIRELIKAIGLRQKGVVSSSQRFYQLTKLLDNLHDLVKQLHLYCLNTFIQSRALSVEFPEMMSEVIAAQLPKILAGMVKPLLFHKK
A general note: In qHTS, concentration-response curves come from the screen itself.

A short description of experiment [2]: qHTS assay to identify small molecule agonists of the progesterone receptor (PR) signaling pathway - cell viability counter screen (AID 1346799; calls by dose curve; also: nearly all actives have a fitted effect of over 45% in size). An outline of the steps: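 Cytotoxicity measured by CellTiter-Glo luminescence (30 min, RT) in the same wells as the PR beta-lactamase agonist read. Those HEK293T cells had 16 h compound treatment at 37 C in 2% charcoal-stripped FBS medium.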

Experiment [3] can be described thus: qHTS assay to identify small molecule antagonists of the TGF-beta/Smad signaling pathway - cell viability counter screen (AID 1346824). Also: nearly all actives have a fitted effect of over 50% in size. An outline of the steps: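 Cytotoxicity counter-screen run in the same wells as the beta-lactamase Smad reporter read: CellTiter-Glo luminescence after 30 min at room temperature. HEK 293T SBE-bla cells had 5 hr compound exposure at 37 C with TGF-beta1 (0.25 ng/mL stock).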

Experiment [4] is described as follows: qHTS assay to identify small molecule agonists of the TGF-beta/Smad signaling pathway - cell viability counter screen (AID 1346829). Also: top concentration of the series differs between compounds; nearly all actives have a fitted effect of over 45% in size. The method in brief:
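CellTiter-Glo luminescence readout; SBE-bla HEK 293T cells, overnight plating, compound 5 hr at 37 C/5% CO2, then bla substrate 2 hr RT, then CellTiter-Glo 30 min RT.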

Experiment [5] in a line: qHTS assay to identify small molecule agonists of the TGF-beta/Smad signaling pathway (AID 1346859; active = well fitted activation curve with a large enough effect in the signal ratio in the repeat runs, not every such curve was filed as active; the % refers to the signal ratio; also: series mostly up to about 77 µM). An outline of the steps:
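Fluorescence (ex 405 nm; em 460 and 530 nm) was read 2 h after LiveBLAzer FRET substrate at RT. The preceding compound treatment of overnight-plated SBE-bla HEK293T cells lasted 5 h at 37 C.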

Experiment [6] addresses Thyrotropin-releasing hormone receptor (Homo sapiens) (UniProt P34981). The experiment can be described thus: qHTS assay to identify small molecule antagonists of the thyrotropin-releasing hormone receptor (TRHR) signaling pathway (AID 1346877; active = well fitted inhibition curve with a large enough effect in the repeat runs, not every such curve was filed as active; also: series mostly up to about 51 µM). An outline of the steps: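 Kinetic fluorescence (3 min, 1 s resolution) following stimulation with TRH at 1 nM final; HEK293 cells bearing human TRHR; 5 min compound preincubation at RT; concentration-response over 15 points, triplicates.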

Experiment [7] shares this target. The experiment can be described thus: qHTS assay to identify small molecule agonists of the thyrotropin-releasing hormone receptor (TRHR) signaling pathway (AID 1346891; calls by dose curve; also: series mostly up to about 58 µM). An outline of the steps: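 Agonist-mode intracellular calcium readout: kinetic fluorescence over 3 min at 1 s intervals after compound addition to TRHR-HEK293 cells (18 h seeded, 2 h dye-loaded at 37 C). Fifteen concentrations, triplicates.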

Experiment [8] can be described thus: Human pregnane X receptor (PXR) small molecule agonists, qHTS cell viability counter screen (AID 1346977). Also: nearly all actives have a fitted effect of over 50% in size. An outline of the steps:
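Same-well viability read: CellTiter-Fluor added after 23 hr compound exposure, fluorescence measured 1 hr later. Cells were PXR-Luc HepG2 seeded at 2,000/well in 5% charcoal-stripped FBS medium, rested 5 hr before dosing at 37 C.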

Experiment [9] can be described thus: Caspase-3/7 induction in HepG2 cells by small molecules, qHTS assay (AID 1346978). Also: nearly all actives have a fitted effect of over 15% in size. An outline of the steps: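 Caspase-3/7 induction was measured by Caspase-Glo 3/7 luminescence (30 min, room temperature) after a 17 hr compound exposure of wild-type HepG2 cells seeded at 2,000 per well and pre-incubated 5 hr.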
Experiment [10] in a line: Caspase-3/7 induction in CHO-K1 cells by small molecules, qHTS cell viability counter screen (AID 1346979). Also: nearly all actives have a fitted effect of over 35% in size. The method in brief:
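Cytotoxicity counter screen: CellTiter-Fluor added to compound-treated wild-type CHO-K1 cells at 16 h (37C, 5% CO2), fluorescence measured 1 h later; same wells as caspase-3/7 measurement.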

Experiment [11] in a line: Caspase-3/7 induction in CHO-K1 cells by small molecules, qHTS assay (AID 1346980). Also: nearly all actives have a fitted effect of over 15% in size. The method in brief:
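Luminescent Caspase-Glo 3/7 read (30min, room temperature) quantified apoptosis induction. Cells were wild-type CHO-K1, treated with compound for 17hr at 37 C and 5% CO2.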

Experiment [12] is described as follows: Caspase-3/7 induction in HepG2 cells by small molecules, qHTS cell viability counter screen (AID 1346981). Also: series mostly up to about 92 µM; nearly all actives have a fitted effect of over 30% in size. The method in brief: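 In this quantitative HTS counter screen, compounds delivered in DMSO were left on unmodified HepG2 cells for 16 hr at 37 C. Viability was then determined fluorometrically with CellTiter-Fluor, in parallel with caspase-3/7 induction in the same wells.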

Experiment [13] has as its target Nuclear receptor subfamily 1 group I member 2 (Homo sapiens) (UniProt O75469). Put plainly: Human pregnane X receptor (PXR) small molecule agonists, qHTS assay (AID 1346982). Also: nearly all actives have a fitted effect of over 35% in size. Also: potency is read from the fitted curve at half-maximal effect. The method in brief:
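Reporter HepG2 cells expressing PXR-Luc are cultured in charcoal-stripped FBS (5%), treated with compounds for 24 hr at 37 C, and assayed by ONE-Glo luminescence after 30 min at room temperature.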

Experiment [14] has as its target Cytochrome P450 2C19 (Homo sapiens) (UniProt P33261). Put plainly: Cytochrome P450 Family 2 Subfamily C Member 19 (CYP2C19) small molecule antagonists: luciferase reporter qHTS assay (AID 1671197). Also: nearly all actives have a fitted effect of over 65% in size. Also: potency is read from the fitted curve at half-maximal effect. The method in brief: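 Enzyme-substrate mix with proluciferin substrate (P450-Glo CYP2C19 system) preincubated with compounds 10 min at room temperature; NADPH regeneration solution added, 37C for 1 h; detection reagent stops reaction, luminescence read after 20 min. Ketoconazole positive control.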
(In general: In a reporter assay the amount or activity of a reporter protein is the signal.)

A short description of experiment [15]: qHTS assay to identify small molecule antagonists of the progesterone receptor (PR) signaling pathway - cell viability counter screen (AID 1346798). Also: series mostly up to about 92 µM; nearly all actives have a fitted effect of over 50% in size. The method in brief:
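Cytotoxicity read as CellTiter-Glo luminescence (30 min, room temperature) in the same wells as the beta-lactamase readout. HEK293T PR-UAS-bla cells in charcoal-stripped 2% FBS received compound and R5020, then 16 h at 37C, 5% CO2.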

Experiment [16] has as its target Nuclear receptor subfamily 1 group I member 2 (Rattus norvegicus) (UniProt Q9R1A7). The experiment can be described thus: Rat pregnane X receptor (rPXR) activation by small molecules, qHTS assay (AID 1346983). Also: nearly all actives have a fitted effect of over 20% in size. Particulars: rPXR luciferase reporter cells, One-Glo luminescence, 24 h; max activation: active compounds read high. The method in brief:
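Luminescent readout (One-Glo luciferase, 30 min room temperature) followed 24 hr compound treatment at 37 C of rPXR cells plated 2,000 per well and preincubated 5hr; qHTS format with compounds delivered in DMSO.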

Experiment [17] deals with Nuclear receptor subfamily 1 group I member 2 (Homo sapiens) (UniProt O75469). Put plainly: CYP3A4 induction through human pregnane X receptor (PXR) by small molecules, qHTS assay (AID 1346984). Also: nearly all actives have a fitted effect of over 40% in size. An outline of the steps:
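Induction measured in HepG2-based DPX-2 cells co-expressing human PXR and a CYP3A4 promoter-driven luciferase. After a 24-hour compound exposure, cells received CYP3A4 luciferin substrate at 3uM final for 3 hours, and light output was then recorded.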

Experiment [18] shares this target. The experiment can be described thus: Human pregnane X receptor (PXR) activation by small molecules, qHTS assay (AID 1346985). Also: nearly all actives have a fitted effect of over 40% in size. The method in brief:
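DPX-2 cells (HepG2 co-transfected with a PXR response element and a CYP3A4-promoter luciferase construct) were seeded at 2,000 per well, rested 5 hr at 37C, then exposed to DMSO-dissolved compounds for 24 hr. Activation was read as luciferase luminescence.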

In experiment [19] the target is Cytochrome P450 2D6 (Homo sapiens) (UniProt P10635). Put plainly: Cytochrome P450 Family 2 Subfamily D Member 6 (CYP2D6) small molecule antagonists: luciferase reporter qHTS assay (AID 1671196). Also: nearly all actives have a fitted effect of over 50% in size. Also: potency is read from the fitted curve at half-maximal effect. The method in brief: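 Test chemicals meet CYP2D6 plus proluciferin substrate (10 min, RT); NADPH regenerating solution then drives turnover for 1 h. Detection reagent halts the reaction; luminescence measured after 20 min.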
Chain of Cytochrome P450 2D6 (Homo sapiens) (P10635 whole entry, looked up): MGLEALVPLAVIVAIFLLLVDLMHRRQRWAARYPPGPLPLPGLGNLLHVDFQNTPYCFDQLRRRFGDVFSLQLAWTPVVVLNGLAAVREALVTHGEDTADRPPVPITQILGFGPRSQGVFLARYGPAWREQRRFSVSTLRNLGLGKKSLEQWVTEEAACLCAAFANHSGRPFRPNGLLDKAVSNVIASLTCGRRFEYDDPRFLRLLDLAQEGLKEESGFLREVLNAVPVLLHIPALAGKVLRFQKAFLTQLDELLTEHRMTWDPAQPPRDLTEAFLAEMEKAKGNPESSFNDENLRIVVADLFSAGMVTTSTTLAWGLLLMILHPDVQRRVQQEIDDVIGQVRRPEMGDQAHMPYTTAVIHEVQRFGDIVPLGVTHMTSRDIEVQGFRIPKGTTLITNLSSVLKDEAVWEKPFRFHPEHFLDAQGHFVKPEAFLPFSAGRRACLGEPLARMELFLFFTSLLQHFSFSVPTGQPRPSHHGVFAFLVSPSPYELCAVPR
% is scaled to controls: 0 for no effect and ±100 for the full control effect.

Chain of Thyrotropin-releasing hormone receptor (Homo sapiens) (P34981 whole entry, looked up): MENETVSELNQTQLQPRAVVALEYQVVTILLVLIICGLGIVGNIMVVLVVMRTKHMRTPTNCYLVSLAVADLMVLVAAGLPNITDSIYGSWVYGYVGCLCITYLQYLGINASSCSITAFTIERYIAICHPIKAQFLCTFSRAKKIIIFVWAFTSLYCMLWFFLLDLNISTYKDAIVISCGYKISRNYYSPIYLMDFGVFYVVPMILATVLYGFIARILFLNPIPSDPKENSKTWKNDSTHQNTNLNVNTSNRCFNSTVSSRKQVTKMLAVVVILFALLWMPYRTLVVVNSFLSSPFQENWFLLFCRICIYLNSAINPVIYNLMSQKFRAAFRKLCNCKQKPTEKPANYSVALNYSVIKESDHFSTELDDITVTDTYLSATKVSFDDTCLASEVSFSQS
Chain of Cytochrome P450 2C19 (Homo sapiens) (P33261 whole entry, looked up): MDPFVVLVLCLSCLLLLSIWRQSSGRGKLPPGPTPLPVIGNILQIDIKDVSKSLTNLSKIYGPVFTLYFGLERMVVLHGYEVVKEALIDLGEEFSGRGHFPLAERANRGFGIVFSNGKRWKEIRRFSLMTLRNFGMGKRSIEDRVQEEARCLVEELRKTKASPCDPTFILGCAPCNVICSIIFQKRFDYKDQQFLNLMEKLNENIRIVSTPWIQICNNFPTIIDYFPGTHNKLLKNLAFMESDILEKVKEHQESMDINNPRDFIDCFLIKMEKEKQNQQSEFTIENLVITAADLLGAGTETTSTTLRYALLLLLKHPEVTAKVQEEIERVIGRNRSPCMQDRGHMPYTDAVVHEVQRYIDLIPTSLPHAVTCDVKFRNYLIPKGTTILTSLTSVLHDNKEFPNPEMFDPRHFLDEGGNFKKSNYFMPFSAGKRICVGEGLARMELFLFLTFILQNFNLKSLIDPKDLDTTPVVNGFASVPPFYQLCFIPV
Chain of Nuclear receptor subfamily 1 group I member 2 (Homo sapiens) (O75469 whole entry, looked up): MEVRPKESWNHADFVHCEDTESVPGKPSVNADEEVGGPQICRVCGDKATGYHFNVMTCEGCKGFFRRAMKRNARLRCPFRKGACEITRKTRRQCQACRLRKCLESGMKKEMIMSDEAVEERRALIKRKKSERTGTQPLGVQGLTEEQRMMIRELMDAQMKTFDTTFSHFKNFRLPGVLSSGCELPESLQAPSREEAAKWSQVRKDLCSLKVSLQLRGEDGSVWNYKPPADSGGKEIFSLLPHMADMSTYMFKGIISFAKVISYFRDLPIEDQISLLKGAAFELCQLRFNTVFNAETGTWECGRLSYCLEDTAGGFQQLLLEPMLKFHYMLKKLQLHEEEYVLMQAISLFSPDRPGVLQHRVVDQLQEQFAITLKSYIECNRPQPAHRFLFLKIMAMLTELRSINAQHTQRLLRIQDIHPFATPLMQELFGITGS
Chain of Nuclear receptor subfamily 1 group I member 2 (Rattus norvegicus) (Q9R1A7 whole entry, looked up): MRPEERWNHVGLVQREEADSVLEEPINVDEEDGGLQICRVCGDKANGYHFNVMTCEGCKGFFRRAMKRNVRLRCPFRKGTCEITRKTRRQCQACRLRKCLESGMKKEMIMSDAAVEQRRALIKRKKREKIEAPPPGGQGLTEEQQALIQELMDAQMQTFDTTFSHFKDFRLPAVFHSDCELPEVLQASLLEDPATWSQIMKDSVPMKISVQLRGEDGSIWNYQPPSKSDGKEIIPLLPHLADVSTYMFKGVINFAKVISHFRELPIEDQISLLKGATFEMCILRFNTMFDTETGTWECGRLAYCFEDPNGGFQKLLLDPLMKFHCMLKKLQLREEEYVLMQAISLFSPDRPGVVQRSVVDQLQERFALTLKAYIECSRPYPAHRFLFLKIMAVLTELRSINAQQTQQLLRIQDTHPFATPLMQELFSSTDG

Regarding `CCCCCCCCN1CCCC1=O`, the Potency result in experiment [1], in experiment [2], in experiment [7], in experiment [8], in experiment [10] and in experiment [12] was “inactive” each time. Also, the call in [3], in experiment [4], in experiment [5], in experiment [6], in [9] and in experiment [11] was inactive. Also, the Potency in experiment [13] was 24.3 µM (active); in [14], 10 µM (active).

`O=C(O)CNC(=O)c1ccccc1`: the Potency entry in [1], in experiment [15], in experiment [7], in experiment [8], in experiment [10] and in experiment [12] was “inactive” in each case. Also, the Potency entry in [17], in experiment [18], in [19] and in experiment [14] was “inactive” in each case. The result in [3], in experiment [4], in experiment [5], in experiment [6], in [9] and in experiment [11] was inactive. Moreover, in experiment [16], the max activation is -5.13%.

In the case of `O=[N+]([O-])c1cncn1CCN1CCOCC1`, the Potency entry in experiment [15], in [7], in [8], in experiment [10], in experiment [12] and in [13] was “inactive” in each case. The Potency result in [19] and in [14] was “inactive” each time. Also, the compound was classed as inactive in [3], in experiment [4], in experiment [5], in experiment [6] and in [9].

In the case of `COC(=O)Nc1ccc(Cl)c(Cl)c1`, the Potency is 30.5 µM (active) in experiment [1], 60.8 µM (active) in [13] and 17.7 µM (active) in experiment [14]. Moreover, the Potency entry in experiment [15], in experiment [8], in [10] and in experiment [12] was “inactive” throughout. Besides, the outcome in [3], in experiment [4], in [5], in experiment [6], in experiment [9] and in experiment [11] was inactive.

`CC(=O)c1ccccc1[N+](=O)[O-]`: the Potency entry in experiment [15], in experiment [2], in experiment [7], in experiment [8], in [10] and in experiment [12] was “inactive” in each case. Moreover, the Potency result in [19] and in experiment [14] was “inactive” in each case. For the same compound, the compound was classed as inactive in [3], in experiment [4], in [5], in experiment [6] and in experiment [11]. In [13], the Potency was 30.1 µM (active).

Take `CCCO[Si](OCCC)(OCCC)OCCC`: the Potency result in experiment [15], in [2], in experiment [7], in experiment [8], in experiment [10] and in [12] was “inactive” in each case. Moreover, the Potency result in experiment [13] and in experiment [19] was “inactive” in each case. Also, the compound was classed as inactive in experiment [3], in experiment [4], in [5], in experiment [6] and in experiment [9].

Take `CCOc1ccc2nc(S(N)(=O)=O)sc2c1`: the Potency result in experiment [15], in experiment [7], in experiment [8], in experiment [10], in [12] and in experiment [19] was “inactive” in each case. In experiment [14], the Potency result was “inactive”. In addition, the result in [3], in experiment [4], in experiment [5], in experiment [6] and in experiment [9] was inactive.

As for `CC(=O)OCC(=O)[C@@]1(O)[C@H](C)C[C@H]2[C@@H]3CCC4=CC(=O)C=C[C@]4(C)[C@@]3(F)[C@@H](O)C[C@@]21C`, the Potency result in experiment [15], in experiment [8], in experiment [10], in experiment [12], in experiment [13] and in [17] was “inactive” in each case. In addition, the Potency result in experiment [18] and in experiment [14] was “inactive” each time. Also, the call in experiment [3], in [4], in [5], in experiment [6], in experiment [9] and in experiment [11] was inactive.

Turning to `C[N+](C)(CCOc1ccccc1)Cc1cccs1`, the Potency entry in experiment [15], in [2], in experiment [8], in [10], in experiment [12] and in experiment [14] was “inactive” throughout. Moreover, the compound was called inactive in experiment [3], in experiment [4], in [6] and in experiment [11]. The Potency in experiment [19] was 0.195 µM (active).

The values are drawn from PubChem BioAssay (Tox21).
